# Data reported in the supplement of paper PMC3898565.
# ± gives the uncertainty stated by the source.
# System: U87
# Assay: cell viability relative to vehicle control; higher = less growth inhibition (less active)
# Settings: 10 µM; 72 h
# 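Note: viable cell number estimated from Alamar Blue fluorescence read at 560/90, part of a single-dose primary screen of an FDA-approved drug library.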
row,SMILES,cell viability
1,NC1CCN(c2cccc(Cl)n2)CC1,97.7 ± 4%
2,C=CC[C@@H]1/C=C(\C)C[C@H](C)C[C@H](OC)[C@H]2O[C@@](O)(C(=O)C(=O)N3CCCC[C@H]3C(=O)O[C@H](/C(C)=C/[C@@H]3CC[C@@H](O)[C@H](OC)C3)[C@H](C)[C@@H](O)CC1=O)[C@H](C)C[C@@H]2OC,101.8 ± 0.73%
3,Cc1cn([C@H]2C=C[C@@H](CO)O2)c(=O)[nH]c1=O,105 ± 3%
4,CN1CCC(=C2c3ccccc3C=Cc3ccccc32)CC1 [Cyproheptadine],103.33 ± 0.068%
5,O=c1cnn([C@@H]2O[C@H](CO)[C@@H](O)[C@H]2O)c(=O)[nH]1,94.8 ± 1.9%
6,CN(C)CCCC1(c2ccc(F)cc2)OCc2cc(C#N)ccc21 (centres undefined) [Citalopram],102 ± 1.4%
7,CN1C(C(=O)Nc2ccccn2)=C(O)c2ccccc2S1(=O)=O [Piroxicam],103 ± 3.7%
8,CNCC[C@H](Oc1cccc2ccccc12)c1cccs1,101 ± 4.5%
9,CC(C(O)c1ccc(O)cc1)N1CCC(Cc2ccccc2)CC1 (centres undefined) [Ifenprodil],99.5 ± 1.3%
10,OCc1cc(C(O)CNCCCCCCOCCCCc2ccccc2)ccc1O (centres undefined) [Salmeterol],106 ± 1.1%
11,"CN=C(N)NCCC[C@H](N)C(=O)O [L-Ornithine, N5-[imino(methylamino)methyl]-[CAS]]",104.9 ± 0.88%
12,CN(Cc1cnc2nc(N)nc(N)c2n1)c1ccc(C(=O)N[C@@H](CCC(=O)O)C(=O)O)cc1,72.9 ± 0.73%
13,CCCc1nc2c(C)cc(-c3nc4ccccc4n3C)cc2n1Cc1ccc(-c2ccccc2C(=O)O)cc1,98.3 ± 2.2%
14,COC(=O)C[C@](O)(CCCC(C)(C)O)C(=O)O[C@@H]1C(OC)=C[C@]23CCCN2CCc2cc4c(cc2[C@H]13)OCO4,10.3 ± 0.73%
15,CC(C)NCC(O)COc1ccc(CCOCC2CC2)cc1 (centres undefined) [Betaxolol],100.4 ± 0.2%
16,CCC(C)n1ncn(-c2ccc(N3CCN(c4ccc(OCC5COC(Cn6cncn6)(c6ccc(Cl)cc6Cl)O5)cc4)CC3)cc2)c1=O (centres undefined),21.4 ± 2.1%
17,Nc1nc2ccc(Cl)cc2c2nc(-c3ccco3)nn12,93.4 ± 5.3%
18,CN1CCN2c3ncccc3Cc3ccccc3C2C1 (centres undefined),108 ± 2.1%
19,Nc1nc(N)nc(-c2cc(Cl)ccc2Cl)n1,95.63 ± 0.69%
20,COc1cc(C)nc(-n2nc(C)cc2OC)n1,104 ± 1.9%

row,SMILES,cell viability
1,C[C@@H]1O[C@@H](OC[C@H]2O[C@@H](Oc3c(-c4ccc(O)c(O)c4)oc4cc(O)cc(O)c4c3=O)[C@H](O)[C@@H](O)[C@@H]2O)[C@H](O)[C@H](O)[C@H]1O,91.89 ± 0.76%
2,CCCCC[C@H](O)/C=C/[C@H]1[C@H](O)CC(=O)[C@@H]1CCCCCCC(=O)O [Prostaglandin E1],105.7 ± 0.69%
3,CNS(=O)(=O)Cc1ccc2[nH]cc(CCN(C)C)c2c1,101 ± 1.5%
4,N#Cc1ccc(C(c2ccc(C#N)cc2)n2cncn2)cc1,103 ± 1.3%
5,CS(=O)(=O)c1ccc(-c2cc(Br)sc2-c2ccc(F)cc2)cc1,107.7 ± 0.82%
6,O=C1Nc2ccccc2/C1=C1/Nc2ccccc2C1=O [indirubin],99.6 ± 1.4%
7,COCC1=C(C(=O)OC(C)OC(=O)OC(C)C)N2C(=O)[C@@H](NC(=O)/C(=N\OC)c3csc(N)n3)[C@H]2SC1 (some centres undefined),106 ± 1.6%
8,CC(=O)SCC(Cc1ccccc1)C(=O)NCC(=O)OCc1ccccc1 (centres undefined),103 ± 2%
9,O=c1[nH]c(=O)n(C2CCCO2)cc1F (centres undefined),96.728 ± 0.044%
10,CCCN[C@H]1CCc2nc(N)sc2C1,105 ± 1.9%
11,COC(=O)C1=C(C)NC(C)=C(C(=O)OC2CCCN(Cc3ccccc3)C2)C1c1cccc([N+](=O)[O-])c1 (centres undefined),104 ± 1.2%
12,Cc1ccnc2c1NC(=O)c1cccnc1N2C1CC1 [Viramune],107 ± 3.4%
13,CCN1CCC[C@H]1CNC(=O)c1cc(S(N)(=O)=O)ccc1OC,102 ± 3.2%
14,CN1CCN(CCCN2c3ccccc3Sc3ccc(Cl)cc32)CC1,95.9 ± 7%
15,NC[C@H]1CC[C@H](C(=O)Oc2ccc(CCC(=O)O)cc2)CC1,104.6 ± 0.48%
16,CCCc1nc(C(C)(C)O)c(C(=O)OCc2oc(=O)oc2C)n1Cc1ccc(-c2ccccc2-c2nnn[nH]2)cc1,102 ± 1.9%
17,CC(C)OC(=O)CCC/C=C\C[C@@H]1[C@@H](CC[C@@H](O)CCc2ccccc2)[C@H](O)C[C@@H]1O,106 ± 4.2%
18,CC(C)(C)NC(=O)[C@@H]1C[C@@H]2CCCC[C@@H]2CN1C[C@@H](O)[C@H](Cc1ccccc1)NC(=O)[C@H](CC(N)=O)NC(=O)c1ccc2ccccc2n1,96.4 ± 2.6%
19,CN(C)CC[C@@H](c1ccc(Br)cc1)c1ccccn1,104.1 ± 0.82%
